In experiment [1] the target is Tyrosine-protein kinase SYK (Homo sapiens) (UniProt P43405). Particulars: at 10 µM.
Experiment [2] deals with T1, Mitogen-activated protein kinase kinase kinase 7 (Homo sapiens) (UniProt O43318).
T1 sequence (whole entry): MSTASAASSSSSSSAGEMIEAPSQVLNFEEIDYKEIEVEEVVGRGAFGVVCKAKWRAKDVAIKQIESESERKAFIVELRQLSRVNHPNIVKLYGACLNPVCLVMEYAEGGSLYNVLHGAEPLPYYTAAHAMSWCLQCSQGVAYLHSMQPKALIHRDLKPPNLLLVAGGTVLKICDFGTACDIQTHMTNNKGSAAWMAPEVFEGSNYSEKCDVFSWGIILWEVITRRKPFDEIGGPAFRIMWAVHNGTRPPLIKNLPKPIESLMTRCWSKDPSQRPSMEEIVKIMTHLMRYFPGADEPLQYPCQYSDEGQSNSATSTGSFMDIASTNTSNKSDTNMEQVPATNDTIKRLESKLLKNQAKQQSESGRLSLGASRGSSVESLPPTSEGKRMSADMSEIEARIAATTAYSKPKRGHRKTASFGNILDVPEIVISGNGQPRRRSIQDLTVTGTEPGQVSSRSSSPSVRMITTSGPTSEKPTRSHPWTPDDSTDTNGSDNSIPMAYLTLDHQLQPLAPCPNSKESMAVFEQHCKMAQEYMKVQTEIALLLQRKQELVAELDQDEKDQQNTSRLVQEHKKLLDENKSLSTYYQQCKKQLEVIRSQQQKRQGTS
Particulars: at 1 µM.

Experiment [3] deals with T1, Mitogen-activated protein kinase kinase kinase 7 (Homo sapiens). Particulars: at 10 µM.
Experiment [4] deals with T2, Serine/threonine-protein kinase TAO1 (Homo sapiens) (UniProt Q7L7X3).
T2 sequence (whole entry): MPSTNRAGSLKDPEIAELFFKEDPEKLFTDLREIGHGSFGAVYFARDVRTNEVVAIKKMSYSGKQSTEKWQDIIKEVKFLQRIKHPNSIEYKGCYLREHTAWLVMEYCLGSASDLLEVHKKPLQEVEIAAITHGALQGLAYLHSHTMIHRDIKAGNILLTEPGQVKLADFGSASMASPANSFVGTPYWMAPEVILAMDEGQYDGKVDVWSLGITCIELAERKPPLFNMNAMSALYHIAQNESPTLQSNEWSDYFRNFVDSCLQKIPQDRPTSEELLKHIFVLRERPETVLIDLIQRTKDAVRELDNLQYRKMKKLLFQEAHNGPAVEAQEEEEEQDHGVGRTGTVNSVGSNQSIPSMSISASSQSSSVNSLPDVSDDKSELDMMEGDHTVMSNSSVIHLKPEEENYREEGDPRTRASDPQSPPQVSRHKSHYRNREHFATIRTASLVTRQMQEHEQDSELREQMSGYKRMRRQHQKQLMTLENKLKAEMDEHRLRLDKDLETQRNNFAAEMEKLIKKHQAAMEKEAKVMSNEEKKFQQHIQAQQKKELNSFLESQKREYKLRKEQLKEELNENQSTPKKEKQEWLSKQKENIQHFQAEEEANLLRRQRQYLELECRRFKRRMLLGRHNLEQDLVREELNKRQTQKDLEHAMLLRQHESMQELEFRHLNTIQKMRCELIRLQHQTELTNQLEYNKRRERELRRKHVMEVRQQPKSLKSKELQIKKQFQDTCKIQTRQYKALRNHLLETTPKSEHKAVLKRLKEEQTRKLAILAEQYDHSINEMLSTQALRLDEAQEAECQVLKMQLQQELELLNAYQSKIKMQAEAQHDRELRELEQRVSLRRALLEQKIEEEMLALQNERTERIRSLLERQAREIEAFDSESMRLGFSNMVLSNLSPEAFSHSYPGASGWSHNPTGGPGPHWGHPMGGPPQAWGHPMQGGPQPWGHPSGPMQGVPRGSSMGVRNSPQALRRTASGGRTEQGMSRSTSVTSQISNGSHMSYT
Particulars: at 1 µM.

Experiment [5] concerns the target T2, Serine/threonine-protein kinase TAO1 (Homo sapiens). Particulars: at 10 µM.
Experiment [6] has as its target T3, Serine/threonine-protein kinase TAO2 (Homo sapiens) (UniProt Q9UL54).
T3 sequence (whole entry): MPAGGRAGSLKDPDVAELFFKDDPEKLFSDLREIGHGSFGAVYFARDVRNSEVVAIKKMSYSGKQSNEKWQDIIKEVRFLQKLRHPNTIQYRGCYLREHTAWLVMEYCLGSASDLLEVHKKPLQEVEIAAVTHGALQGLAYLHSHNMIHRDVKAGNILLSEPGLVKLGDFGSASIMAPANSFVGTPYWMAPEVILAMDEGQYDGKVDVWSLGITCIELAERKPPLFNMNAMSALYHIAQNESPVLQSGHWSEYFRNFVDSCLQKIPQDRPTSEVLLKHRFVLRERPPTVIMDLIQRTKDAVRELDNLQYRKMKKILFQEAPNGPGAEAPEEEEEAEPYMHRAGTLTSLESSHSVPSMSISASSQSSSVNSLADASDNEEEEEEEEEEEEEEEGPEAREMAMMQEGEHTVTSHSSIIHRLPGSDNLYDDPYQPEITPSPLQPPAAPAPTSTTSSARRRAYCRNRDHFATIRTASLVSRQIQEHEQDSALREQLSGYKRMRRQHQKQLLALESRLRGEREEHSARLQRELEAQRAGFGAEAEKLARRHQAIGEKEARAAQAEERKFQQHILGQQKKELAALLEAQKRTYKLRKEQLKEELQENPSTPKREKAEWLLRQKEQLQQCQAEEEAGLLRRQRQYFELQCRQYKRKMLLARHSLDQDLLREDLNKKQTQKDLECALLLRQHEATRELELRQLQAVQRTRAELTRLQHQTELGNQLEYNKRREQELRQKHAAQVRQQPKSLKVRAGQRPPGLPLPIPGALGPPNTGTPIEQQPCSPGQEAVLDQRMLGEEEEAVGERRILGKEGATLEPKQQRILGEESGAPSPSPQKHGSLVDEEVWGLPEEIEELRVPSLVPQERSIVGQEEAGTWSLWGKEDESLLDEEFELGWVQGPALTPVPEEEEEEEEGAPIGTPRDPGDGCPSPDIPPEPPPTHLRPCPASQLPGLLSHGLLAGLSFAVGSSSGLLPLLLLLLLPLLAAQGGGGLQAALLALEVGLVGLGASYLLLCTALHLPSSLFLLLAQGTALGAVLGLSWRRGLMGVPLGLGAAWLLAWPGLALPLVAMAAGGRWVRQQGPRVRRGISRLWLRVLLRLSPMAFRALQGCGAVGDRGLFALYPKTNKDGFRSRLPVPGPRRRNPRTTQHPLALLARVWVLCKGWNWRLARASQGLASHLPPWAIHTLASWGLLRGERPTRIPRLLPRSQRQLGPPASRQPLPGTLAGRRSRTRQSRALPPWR
Particulars: at 1 µM.

In experiment [7] the target is T3, Serine/threonine-protein kinase TAO2 (Homo sapiens). Particulars: at 10 µM.
Experiment [8] concerns the target T4, Serine/threonine-protein kinase TAO3 (Homo sapiens) (UniProt Q9H2K8).
T4 sequence (whole entry): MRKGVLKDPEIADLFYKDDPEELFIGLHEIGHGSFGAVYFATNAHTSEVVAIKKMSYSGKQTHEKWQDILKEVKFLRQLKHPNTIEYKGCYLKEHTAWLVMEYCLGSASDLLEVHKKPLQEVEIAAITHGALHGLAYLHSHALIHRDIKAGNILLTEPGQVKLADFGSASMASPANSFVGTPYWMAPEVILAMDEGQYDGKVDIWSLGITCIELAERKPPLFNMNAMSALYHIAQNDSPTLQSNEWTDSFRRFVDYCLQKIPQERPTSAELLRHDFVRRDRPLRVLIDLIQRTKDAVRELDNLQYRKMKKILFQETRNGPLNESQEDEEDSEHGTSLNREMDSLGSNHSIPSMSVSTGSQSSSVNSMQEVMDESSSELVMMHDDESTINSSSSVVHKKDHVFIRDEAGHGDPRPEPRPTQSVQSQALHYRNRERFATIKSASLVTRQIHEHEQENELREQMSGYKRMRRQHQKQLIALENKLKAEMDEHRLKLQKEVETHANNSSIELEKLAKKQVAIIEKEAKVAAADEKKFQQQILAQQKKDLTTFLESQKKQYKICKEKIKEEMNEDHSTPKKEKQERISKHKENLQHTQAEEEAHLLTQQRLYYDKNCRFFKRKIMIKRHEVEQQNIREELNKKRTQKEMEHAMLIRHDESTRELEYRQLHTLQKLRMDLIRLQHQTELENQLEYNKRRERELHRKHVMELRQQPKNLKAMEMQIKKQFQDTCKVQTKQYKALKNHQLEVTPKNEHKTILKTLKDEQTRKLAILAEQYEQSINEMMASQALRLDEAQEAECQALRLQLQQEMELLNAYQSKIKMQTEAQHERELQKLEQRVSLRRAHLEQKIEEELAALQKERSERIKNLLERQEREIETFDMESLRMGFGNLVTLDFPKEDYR
Particulars: at 1 µM.

The target of experiment [9] is T4, Serine/threonine-protein kinase TAO3 (Homo sapiens). Particulars: at 10 µM.
Experiment [10] concerns the target T5, Serine/threonine-protein kinase TBK1 (Homo sapiens) (UniProt Q9UHD2).
T5 sequence (whole entry): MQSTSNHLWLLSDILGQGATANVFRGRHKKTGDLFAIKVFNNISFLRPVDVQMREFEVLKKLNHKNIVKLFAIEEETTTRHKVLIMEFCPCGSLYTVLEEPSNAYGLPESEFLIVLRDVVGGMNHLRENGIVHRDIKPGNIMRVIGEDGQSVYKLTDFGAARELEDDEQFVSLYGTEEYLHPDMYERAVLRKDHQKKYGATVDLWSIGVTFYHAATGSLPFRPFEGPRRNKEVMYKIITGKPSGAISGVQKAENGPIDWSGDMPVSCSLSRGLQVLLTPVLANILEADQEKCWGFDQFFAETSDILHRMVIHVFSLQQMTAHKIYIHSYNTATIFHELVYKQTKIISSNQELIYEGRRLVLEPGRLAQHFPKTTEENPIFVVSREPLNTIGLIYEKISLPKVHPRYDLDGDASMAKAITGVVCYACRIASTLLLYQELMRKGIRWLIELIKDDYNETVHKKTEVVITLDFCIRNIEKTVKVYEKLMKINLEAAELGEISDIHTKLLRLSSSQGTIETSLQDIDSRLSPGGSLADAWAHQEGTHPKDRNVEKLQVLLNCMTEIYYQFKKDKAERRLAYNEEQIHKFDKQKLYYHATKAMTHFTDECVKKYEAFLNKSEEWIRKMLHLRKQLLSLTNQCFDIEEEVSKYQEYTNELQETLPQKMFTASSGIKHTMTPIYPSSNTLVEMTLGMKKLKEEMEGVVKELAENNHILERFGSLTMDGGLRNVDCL
Particulars: at 1 µM.

As to `NC(=O)c1ccc2[nH]c(-c3ccc(Oc4ccc(Cl)cc4)cc3)nc2c1`, the residual activity in [1] was determined as 96%; in experiment [2], 92%; in experiment [3] it was 81%; in [4] it was 89%; in experiment [5], 72%; in experiment [6], 88%. Moreover, the residual activity in experiment [7] is 99%; in [8] it was 98%; in experiment [9], 79%; in [10] it was 67%.

These data come from ChEMBL document CHEMBL2218924, “A broad activity screen in support of a chemogenomic map for kinase signalling research and drug discovery” (Biochem J, 2013).
